Compounds with a hit are over-represented: about 12% of the library has one in this group of screens.
Pf growth 48h – inhibits P. falciparum growth in the first generation, 48 h; P. falciparum luciferase growth in erythrocytes, 48 h; 310,000 tested, 5.9% active; AID 504832; Potency, µM (doses to about 28.7 µM), inactives show top-dose activity change, negative = inhibition, usual class: inhibitors; note: % is set by controls: 0 for no effect and ±100 for the full control effect
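Growth was read as firefly luciferase luminescence after a 48 h, 37 C, 5% CO2 exposure of compounds to reporter-bearing P. falciparum cultures (0.1% parasitemia, 2% hematocrit final) in Albumax-supplemented RPMI 1640.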
SARS PLP yeast – inhibitors of SARS-CoV papain-like protease in yeast. S. cerevisiae expressing SARS-CoV PLpro, growth rescue. Potency, µM (doses to about 32.9 µM), inactives show at the top dose activity, positive = growth rescue, actives largely listed as activators. 330,000 tested, 0.19% active. AID 485353; calls by dose curve; note: 0% is about no effect; nearly all actives have a fitted effect of over 55% in size
Sm TGR block – S. mansoni TGR enzyme inhibition; Q962Y6; purified TGR, DTNB reduction, TNB absorbance 405 nm; Potency, µM (highest dose often 114 µM), for inactives: at the highest dose activity change, negative = inhibition, usual class: inhibitors; 360,000 tested, 3% active; AID 485364; note: % is set by controls: 0 for no effect and ±100 for the full control effect; nearly all actives have a fitted effect of over 60% in size
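Kinetic colorimetric format: TGR-catalysed, NADPH-driven DTNB reduction monitored via TNB absorbance. Enzyme dispensed at 20 nM; compound exposure 15 min at room temperature before reaction start.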
Pf growth 96h – P. falciparum growth inhibition at 96 hour, primary screen for plastid delayed-death inhibitors; AID 504834; 320,000 tested, 6.9% active; P. falciparum luciferase reporter growth, 96 h; Potency, µM (doses to about 28.7 µM), without a hit: at the top dose activity change, negative = inhibition, actives largely listed as inhibitors; note: % is set by controls: 0 for no effect and ±100 for the full control effect
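Compounds incubated with erythrocytes infected by luciferase-expressing P. falciparum (2% hematocrit, 0.05% parasitemia final) for 96 hours, 37 C in 5% CO2. Growth inhibition scored as decreased luciferase luminescence.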
AmpC no deterg – AmpC beta-lactamase inhibition without detergent. P00811. AmpC nitrocefin hydrolysis, absorbance 480 nm, 0.0001% Triton. Potency, µM (top dose mostly 57.1 µM), for inactives: at the top dose activity change, negative = inhibition, actives largely listed as inhibitors. 330,000 tested, 0.52% active. AID 485341;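 note: plate controls were no compound for no effect and no enzyme for full effect; nearly all actives have a fitted effect of over 20% in size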
Target sequence (P00811 whole entry, looked up): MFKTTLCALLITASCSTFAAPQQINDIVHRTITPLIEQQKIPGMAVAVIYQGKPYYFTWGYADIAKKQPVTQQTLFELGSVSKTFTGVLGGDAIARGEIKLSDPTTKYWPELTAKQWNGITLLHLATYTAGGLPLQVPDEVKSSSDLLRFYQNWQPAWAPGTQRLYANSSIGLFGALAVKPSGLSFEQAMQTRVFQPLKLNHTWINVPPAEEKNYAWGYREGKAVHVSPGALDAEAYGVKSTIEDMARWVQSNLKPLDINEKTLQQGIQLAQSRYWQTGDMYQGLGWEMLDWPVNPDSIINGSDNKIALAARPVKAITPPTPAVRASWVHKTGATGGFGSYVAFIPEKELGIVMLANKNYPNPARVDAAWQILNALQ
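AmpC (5.3 nM in the dispensed reagent) in 20 mM phosphate pH 7.0 with 0.01% (detergent screen) or 0.0001% Triton X-100 was preincubated with compounds for 15 min at room temperature. Nitrocefin was then added from an 800 uM solution, and hydrolysis was followed at 480 nm.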
AmpC inh detg – AmpC beta-lactamase inhibition with detergent present | P00811 | AmpC hydrolysis of nitrocefin, absorbance 480 nm, 0.01% Triton | Potency, µM (top dose mostly 114 µM), inactives show at the top dose activity change, negative = inhibition, hits mostly inhibitors | 370,000 tested, 0.041% active | AID 485294;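 note: 0% = no-compound wells and -100% = no-enzyme wells; nearly all actives have a fitted effect of over 25% in size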
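20 mM phosphate pH 7.0 + 0.01% (detergent screen) or 0.0001% Triton X-100; 5.3 nM AmpC reagent; cpd preinc 15 min RT; nitrocefin (800 uM stock) to start; A480 q20 s × 4 min; Activity was normalised to no-enzyme and no-compound control wells.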
Numbers without * were called inactive; ? = inconclusive; · = not tested or not shown; [ ] = remark or other dose. Unless noted, calls come from the whole dose curve; as a rule, active = well fitted curve in the direction sought with a large enough effect; inconclusive = small, poorly fitted or top-dose-only effect, or another doubt; inactive = no such curve, though single readings can be large; an effect the other way counts as inactive or inconclusive. Potency is the fitted concentration of half-maximal effect.

SMILES | Pf growth 48h | SARS PLP yeast | Sm TGR block | Pf growth 96h | AmpC no deterg | AmpC inh detg
COc1cccc(-c2nc(SCC(=O)NCc3ccco3)c3c(=O)n(C)c(=O)n(C)c3n2)c1 | · | · | -1% | · | · | 1%
CCOC(=O)C(=Cc1ccc(Br)cc1)C(=O)OCC | ? | -4% | 3.5µM* | ? | -11% | -17%
CCCCn1c(SCC(=O)NC2CC2)nnc1-c1ccncc1 | 40% | 1% | -1% | -17% | -2% | -8%
CC(Nc1cc(N2CCN(S(=O)(=O)N(C)C)CC2)ccc1[N+](=O)[O-])c1ccccc1 (stereo not drawn) | 15µM* | -1% | · | 182% | -22% | 1%
Cc1ccc(-c2csc(NC(=O)c3ccc4c(=O)n5c(nc4c3)CCCCC5)n2)cc1 | ? | ? | -10% | ? | -18% | -5%
C=CCc1c(C)nc(-c2ccccc2)nc1N/N=C(\C)c1ccccc1 | 11% | -18% | -11% | ? | 28µM* | ?
Cc1ccc2sc(N3CCN(C(=O)c4ccc([N+](=O)[O-])o4)CC3)nc2c1C | 0.37µM* | -1% | -2% | 0.74µM* | -11% | 0%
O=C(CN1C(=O)C2C3C=CC(C3)C2C1=O)Nc1ccc(S(=O)(=O)N2CCCCC2)cc1 (stereo not drawn) | -11% | 7% | -18% | ? | -7% | -4%
COC(=O)c1scc(-c2ccc(C)cc2)c1S(=O)(=O)N1CCN(c2ccc(OC)cc2)CC1 | · | · | -3% | · | · | 26%
COc1ccc(CCNC(=O)c2cc(-c3ccc(C)cc3O)n[nH]2)cc1OC | · | 12% | -29% | 7.4µM* | -24% | -6%
COc1ccc(CC2(C)OC(c3ccc([N+](=O)[O-])cc3)=NN2C(C)=O)cc1 (stereo not drawn) | 9.3µM* | -4% | 5% | 9.3µM* | 47% | 1%
CCCN=C(C)C1=C(O)c2ccccc2C1=O | 95% | -14% | -9% | 154% | 0% | -18%
O=C(Nc1ccc2c(c1)OCO2)c1ccc(Br)s1 | 189% | -9% | -8% | 8.3µM* | -28% | ?
COCCCNC(=O)c1c[nH]c2ccc(S(=O)(=O)N3CCc4ccccc43)cc2c1=O | 12µM* | -3% | -13% | 5% | 198% | 2%
COCCN1C(=O)NC(=O)/C(=C\c2ccc(F)cc2)C1=O | 5% | 3% | ? | 25% | -14% | -2%
COc1ccc2c(COC(=O)c3cccc(S(=O)(=O)NCC(C)C)c3)cc(=O)oc2c1 | 9.3µM* | 1% | 89µM* | ? | -10% | -5%
COc1ccc(N(CC(=O)NCC2CCCO2)S(=O)(=O)c2ccccc2)cc1OC (stereo not drawn) | 7% | -6% | 3% | -11% | -1% | 0%
O=C1SC(SCc2ccccc2)=N/C1=C\c1ccco1 | 8% | · | ? | · | · | 0%
CCNC(C)Cc1cccc(C(F)(F)F)c1 (stereo not drawn) | -5% | · | · | 13µM* | · | ·
Cc1ccc(/C=C/C(=O)O)cc1S(=O)(=O)NCc1cccnc1 | 7% | -5% | 22µM* | 19% | -11% | -10%
NC(=O)c1cc(-c2ccncc2)nc2ccc(Cl)cc12 | ? | 0% | · | ? | -15% | 5%
Cc1ccc(CN(C(=O)CNC(=O)c2cccs2)C(C(=O)NCC2CCCO2)c2ccccc2)cc1 (stereo not drawn) | ? | -2% | 6% | ? | 133% | 7%
COc1ccc(S(=O)(=O)N2CCC(C(=O)Nc3ccccc3N3CCCCC3)CC2)cc1OC | 0% | 3% | -5% | 8.3µM* | 71% | ?
O=[N+]([O-])c1nn(-c2ccc(Cl)cc2)n(O)c1=NCc1ccncc1 | 2.9µM* | 1% | -29% | -19% | -21% | 3%
O=C(N/N=C/c1ccc(Cl)s1)C(O)c1ccccc1 (stereo not drawn) | 15% | 6% | -1% | ? | -28% | 1%
SMILES | Pf growth 48h | SARS PLP yeast | Sm TGR block | Pf growth 96h | AmpC no deterg | AmpC inh detg
COc1cccc(CNC(=O)c2cnc(N3CCCCC3)c3ccccc23)c1 | · | · | -2% | · | · | 7%
NC(=O)c1ccc(NC(=S)NCc2ccco2)cc1 | 21% | 0% | -27% | 12µM* | -19% | -1%
CCN(CC)c1ccc(S(=O)(=O)N2CCOCC2)cc1NC(=O)COC(=O)c1ccco1 | ? | 4% | 4% | -5% | 32% | ?
O=[N+]([O-])c1cccc(S(=O)(=O)N2CCN(c3ccccn3)CC2)c1 | 19% | 0% | 28% | 10µM* | -5% | 2%
COc1ccc(CNC(=O)C[C@H]2C(=O)N(C3CCCCC3)C[C@@H]2Cc2ccccc2)cc1 | -8% | -5% | 10% | 12µM* | 34% | -9%
COc1ccc(C(CNC(=O)c2ccco2)N2CCOCC2)cc1 (stereo not drawn) | 11% | 0% | -4% | 33% | -19% | -3%
Cc1cccc(NC(=O)CN(C)S(=O)(=O)c2cnc[nH]2)c1 | 46% | 6% | 6% | 1% | -16% | 0%
CC(C(=O)NC1CCCC1)N1CCN(S(=O)(=O)c2ccc(C(C)(C)C)cc2)CC1 (stereo not drawn) | 1.5µM* | 1% | -8% | 1.5µM* | -5% | 3%
COc1cc(OC)cc(-c2nnc(SCC(=O)N(C(C)C)C(C)C)o2)c1 | 7.4µM* | 1% | 14% | 65% | 142% | -2%
Cc1cc(C)c(S(=O)(=O)N2CCCOC2CNC(=O)C(=O)NCCc2c[nH]c3ccccc23)c(C)c1 (stereo not drawn) | ? | 19% | 10% | ? | 5% | 0%
CCc1ccccc1N(C)S(=O)(=O)c1cc(-c2cc(C)no2)ccc1OC | ? | -1% | 9% | ? | 54% | 0%
Clc1ccc(-n2cccc2CN2CCc3c([nH]c4ccccc34)C2c2ccccn2)nc1 (stereo not drawn) | 9.3µM* | -1% | ? | 10µM* | 15% | -4%
COc1ccc(C2NN=C(c3ccc(C)cc3)S2)cc1OC (stereo not drawn) | 351% | -1% | -11% | 1.9µM* | 0% | 2%
Cc1ccc(C(=O)N2CCC3(CC2)Oc2ccc(F)cc2C(=O)C32CC(c3ccc(Cl)cc3)=NO2)s1 (stereo not drawn) | ? | 4% | 10% | ? | -9% | -7%
Cc1cc(-c2n[nH]c(=S)n2/N=C/C=C/c2ccco2)n[nH]1 | -6% | 1% | 22µM* | -12% | -29% | -2%
COc1ccc(NC(=O)CSc2nc3ccccc3n2CC(=O)N2CCCC(C)C2)cc1 (stereo not drawn) | · | · | -8% | · | · | 8%
